Data as given in article PMC12040169 (PLOS Biology, 2025).

tested on: T1, C. trachomatis L2/434/Bu expressing GFP (CTL2-GFP); set-up: species or system HeLa; C. trachomatis total inclusion area by high-content imaging, normalised to DMSO; conditions: total inclusion area; 28.5 h, 10 µM; inhibitor
T1 construct: L2/434/Bu GFP intracellular growth in HeLa cells
Source text: We screened a library of 36,785 small molecules displaying drug-like properties and covering a wide chemical space (Fig 1A and S2A Data). In this process, we also complemented the assay described above with an imaging-based readout (Fig 1B). After measurements of bulk GFP and resorufin fluorescence, cells were fixed, stained with the DNA dye Hoechst, and imaged at a high-content imaging platform to detect chlamydial inclusions (GFP) and host cell nuclei (Hoechst). The total area and number of inclusions in individual wells and the number of nuclei then served as additional proxies for chlamydial growth and host cell viability. […] MICs were calculated as described above.

SMILES | % of control remaining
S=P(Oc1ccccc1)(Oc1ccccc1)Oc1ccccc1 [CBK260987] | 0.9936
CCOC(=O)CC(C)(O)P(=O)(OC)OC (stereo not drawn) [CBK261287] | 1.025
O=C(c1cccc(S(=O)(=O)F)c1)N1CCCCC1 [CBK074224] | 0.8769
